Assay results published in PubChem BioAssay (NCI).
This is part of a sample that, as a whole, favours compounds with a hit. Of some 79,000 tested, about 15% had one in any assay. Values without a mark were called inactive. Calls of active or inactive are those of the source. No stated cut-off is given here; in the data, active means growth inhibition above about 70%; inactive means the rest.

What was measured:
[1] = NCI Yeast Anticancer Drug Screen. Data for the rad50 strain (AID 155);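 further: 0% = growth of vehicle-only cultures of the same strain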; details: S. cerevisiae rad50 strain growth inhibition, hits give high values
Outline: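 Readout: growth inhibition relative to vehicle-treated cultures. Compound exposure was carried out in a genetically defined yeast strain deficient in DNA damage repair.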

[2] = NCI Yeast Anticancer Drug Screen. Data for the mec2-1 strain (AID 157); details: S. cerevisiae mec2-1 strain, hits give high values
Outline: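 Test agents were screened against the mec2-1 yeast strain, with defined DNA repair or cell cycle alteration. Growth was scored as inhibition against vehicle-only controls.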

[3] = NCI Yeast Anticancer Drug Screen. Data for the sgs1 mgt1 strain (AID 161);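 further: 0% = growth of cultures given vehicle only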; details: S. cerevisiae sgs1 mgt1 strain, hits give high values
Outline: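 Inhibition of yeast growth, normalised to vehicle-treated controls, is reported for a strain bearing genetic alterations in DNA damage repair.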

[4] = NCI Yeast Anticancer Drug Screen. Data for the cln2 rad14 strain (AID 165);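 further: 0% = growth equal to vehicle treated cultures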; details: S. cerevisiae cln2 rad14 strain, hits give high values
Outline: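 Growth of compound-exposed yeast (cln2 rad14 genotype) measured and expressed as inhibition relative to vehicle.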

[5] = NCI Yeast Anticancer Drug Screen. Data for the bub3 strain (AID 167); details: S. cerevisiae bub3 mutant strain, hits give high values
Outline: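 Readout: yeast growth inhibition, expressed relative to vehicle-only wells. The test organism is a mutant strain from a panel with lesions in DNA repair or checkpoint genes.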

[6] = NCI Yeast Anticancer Drug Screen. Data for the mlh1 rad18 strain (AID 175); details: S. cerevisiae mlh1 rad18 strain growth inhibition, hits give high values
Outline: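 In this whole-cell yeast screen, a strain with altered DNA damage repair is challenged with compound, and its growth is measured against matched vehicle-treated controls.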

[7] = at 5.0 µM (retest, dose inferred, filed as 0.5)
[8] = at 50.0 µM (retest, dose inferred, filed as 5.0)

Row | Compound | growth inhibition [1, 7] | growth inhibition [1, 8] | growth inhibition ([1]; at 50.0 µM) | growth inhibition [2, 7] | growth inhibition [2, 8] | growth inhibition ([2]; at 50.0 µM) | growth inhibition [3, 7] | growth inhibition [3, 8] | growth inhibition ([3]; at 50.0 µM) | growth inhibition [4, 7] [%] | growth inhibition [4, 8] | growth inhibition ([4]; at 50.0 µM) | growth inhibition [5, 7] | growth inhibition [5, 8] | growth inhibition ([5]; at 50.0 µM) | growth inhibition [6, 7] [%] | growth inhibition [6, 8] | growth inhibition ([6]; at 50.0 µM)
1 | C/C=C(\C)[C@H](O)C(COCc1ccccc1)NS(=O)(=O)c1ccc(C)cc1 (some centres not stated) | -5% | 44% | 30.1% | -3% | 26% | 98.5% (active) | -7% | 43% | 36.8% | -2 | 47% | 22.6% | -3% | 51% | 97.5% (active) | -4 | 36% | 58.5%
2 | C=C(C)[P+](C)(c1ccccc1)c1ccccc1 | -12% | 25% | 72.7% (active) | -12% | 6% | 0.95% | -8% | 22% | 28.9% | 1 | -2% | 4.4% | -18% | 6% | -9.3% | -4 | 4% | 29.3%
3 | Cc1ccc(S(=O)(=O)Oc2c([N+](=O)[O-])cc(C)cc2[N+](=O)[O-])cc1 | 29% | 54% | 96.6% (active) | 10% | 29% | 97.6% (active) | 14% | 21% | 98.2% (active) | -1 | 17% | 82.7% (active) | 5% | 34% | 94% (active) | 17 | 59% | 95.1% (active)
4 | Oc1c(N(Cc2ccccc2)Cc2ccccc2)ccc2cccnc12 | -2% | 96% (active) | 98.4% (active) | -15% | 96% (active) | 98.5% (active) | -1% | 97% (active) | 98.6% (active) | -15 | 95% (active) | 96.2% (active) | -8% | 97% (active) | 98.8% (active) | 1 | 96% (active) | 98% (active)
5 | C#CC[N+](CC)(CC)CCNC(=O)CCCCCCCCCCCCCCC | 97% (active) | 99% (active) | 99.5% (active) | 81% (active) | 99% (active) | 99.7% (active) | 98% (active) | 100% (active) | 99.6% (active) | 51 | 99% (active) | 98.8% (active) | 92% (active) | 99% (active) | 99.6% (active) | 49 | 99% (active) | 99.5% (active)
6 | OCCC(CCN1CCOCC1)(c1ccccc1)C1(O)CCCC1 (configuration not stated) | 3% | 3% | -2.95% | 5% | 2% | 45.3% | 8% | 3% | 74.4% (active) | 2 | 2% | 71.2% (active) | -3% | -4% | 61.4% | -2 | -2% | 73.8% (active)
7 | Cc1cc(C)c(O)c(Cc2cc(Cl)cc(Cc3cc(C)cc(C)c3O)c2O)c1 | 0% | 91% (active) | 94% (active) | 1% | 93% (active) | 92.5% (active) | 13% | 93% (active) | 95.3% (active) | 6 | 91% (active) | 95.2% (active) | -9% | 92% (active) | 93.5% (active) | 15 | 92% (active) | 91.4% (active)
8 | COc1cc(/C=C/c2cc[n+](C)cc2)ccc1O | -11% | -14% | 26.1% | 12% | 7% | 31.7% | -18% | -17% | 12.4% | -2 | 16% | 79.5% (active) | 0% | 11% | 0.85% | -8 | -10% | -8.35%
9 | CN1CCCC1c1cccc(Br)c1 (configuration not stated) | -163% | 81% (active) | 59% | -51% | 26% | 17.1% | -65% | 37% | 21.6% | -75 | 50% | -1.05% | -69% | 54% | -8.55% | -125 | 50% | 26.1%
10 | O=[N+]([O-])c1ccc2nc(CCl)[nH]c2c1 | 46% | 80% (active) | 73.2% (active) | 37% | 74% (active) | 65.5% | 42% | 83% (active) | 75% (active) | 35 | 56% | 61% | 43% | 84% (active) | 74% (active) | 49 | 87% (active) | 73.3% (active)
11 | CCCCCCC1CC(=O)C1(Cl)Cl (configuration not stated) | -9% | 100% (active) | 89.1% (active) | -16% | 100% (active) | 93.3% (active) | -17% | 100% (active) | 90.1% (active) | -4 | 100% (active) | 92.5% (active) | -32% | 100% (active) | 92% (active) | 12 | 100% (active) | 86.2% (active)
12 | COC12C(COC(N)=O)C3=C(C(=O)C(C)=C(N)C3=O)N1CC1C2N1C(=O)/C=C/c1ccccc1 (configuration not stated) | 11% | 72% (active) | 73.7% (active) | 13% | 82% (active) | 70.7% (active) | 24% | 87% (active) | 85.7% (active) | 3 | 80% (active) | 75.7% (active) | 2% | 66% | 72.4% (active) | 27 | 90% (active) | 87% (active)
13 | CCN(CC)CCOc1ccc(C(=C2CCCCC2)c2ccc(OCCN(CC)CC)cc2)cc1 | 34% | 34% | 84.8% (active) | 31% | 31% | 41% | 31% | 31% | 89.1% (active) | 31 | 31% | 77% (active) | 31% | 31% | 76.8% (active) | 28 | 28% | 78.5% (active)
14 | CCCCCC(C)NCCOC(=O)c1ccccc1 (configuration not stated) | 3% | 78% (active) | 50.8% | -13% | 82% (active) | -10.7% | -8% | 79% (active) | 59.4% | 0 | 26% | 67.2% | 3% | 84% (active) | 75.5% (active) | 18 | 89% (active) | 40.5%
15 | COc1ccc(-c2c(COC(C)=O)c(COC(C)=O)c3n2CCC3)cc1 | -4% | 34% | 98.5% (active) | -4% | 19% | 99.1% (active) | -6% | 23% | 98.9% (active) | -3 | -4% | 97.8% (active) | -6% | -3% | 98.8% (active) | -6 | 40% | 98.8% (active)
16 | CCOC(=O)C(CC)(CCc1ccccc1[N+](=O)[O-])C(=O)OCC | 8% | -24% | 61.2% | -3% | -2% | -6.6% | 9% | 37% | 39.2% | 0 | -17% | -18.1% | 6% | 24% | 75.9% (active) | 17 | 13% | 60.9%
17 | OCCN=Cc1cccs1 | 1% | 3% | 8.85% | -2% | 5% | 2.8% | -1% | 2% | 2.05% | 0 | 1% | 13.7% | 1% | 2% | 8.25% | -25 | 5% | 3.4%
18 | Cc1cc(Cl)cc2c1NC(=O)C2(O)C/C(=N/NC(=O)CC#N)c1cccc([N+](=O)[O-])c1 (configuration not stated) | 4% | 20% | 59.1% | -13% | 35% | 38.1% | -1% | -4% | 62.2% | -3 | 1% | 9.4% | 1% | 13% | 15.4% | 1 | -23% | 76.8% (active)
19 | c1cc[c]([Sn]([CH]2c3ccccc3-c3ccccc32)([CH]2c3ccccc3-c3ccccc32)[CH]2c3ccccc3-c3ccccc32)cc1 | 4% | 0% | 95.2% (active) | 5% | 2% | 98% (active) | -1% | -4% | 95.5% (active) | 3 | 6% | 95% (active) | 2% | -3% | 97.3% (active) | 4 | 11% | 96.3% (active)
